Results taken from PubChem BioAssay.
Records with an inconclusive call do not appear. Active and inactive are the calls of the source.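 How the source made its calls, unless noted: active means inhibition above 50%, about 3 SD of the validation set; inactive means the rest.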

How the values were obtained:
[1] = yeast TOR pathway RPL19A-GFP modulators, primary screen, cell-based, S. cerevisiae, multiplex flow cytometry (AID 1862; in the data active means percent of DMSO control GFP below about 86%;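 further: lower values mimic rapamycin by blocking the RPL19A rise seen in DMSO cells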); settings: S. cerevisiae RPL19A-GFP strain, flow cytometry fluorescence, 3 h; at 10 µM; stronger effect = lower value
[2] = modulators of MEP2-GFP levels in yeast, primary screen, S. cerevisiae, multiplex flow cytometry (AID 1867;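 active means GFP response, as percent of the DMSO control, above the screen-wide mean plus 3 SD, about 139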;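 further: median GFP channel fluorescence of barcode-gated MEP2-GFP cells measured by flow cytometry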); settings: S. cerevisiae MEP2-GFP strain, 3 h, at 10 µM, stronger effect = higher value, 100% means same as DMSO wells
[3] = modulators of CIT2-GFP expression in yeast, primary screen, S. cerevisiae, GFP fusion, multiplex flow cytometry (AID 1870;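 active means percent response above a set limit, the screen-wide mean plus 3 SD, cut at about 130% in these data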;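 further: barcoded CIT2-GFP strain pooled with four other GFP strains with rapamycin as positive control; median GFP fluorescence per well over plate mean of DMSO wells so 100% = DMSO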); settings: 3 h, at 10 µM, stronger effect = higher value
[4] = modulators of LAP4-GFP expression in yeast, primary screen, S. cerevisiae, multiplex flow cytometry (AID 1873;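 active means GFP signal, as percent of the solvent control, above the screen mean plus 3 SD, about 149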); settings: 3 h, at 10 µM, stronger effect = higher value
[5] = modulators of AGP1-GFP expression in yeast TOR pathway, primary screen, cell-based, multiplex flow cytometry, S. cerevisiae (AID 1887;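 active means GFP signal above the screen-wide mean plus 3 SD, that is over about 124.5% of the solvent control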;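 further: AGP1-GFP fusion strain of S. cerevisiae within a five-strain barcoded multiplex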); settings: 3 h, at 10 µM, stronger effect = higher value
[6] = inhibitors of CD8+ T cell-vesicle binding, pilot screen, LFA-1/ICAM-1 modulator project, MLPCN validation set, flow cytometry (AID 2523;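 active means response below a set limit, under 55% cells CD8-positive and vesicle-bound, and CD8 cells' 90th-percentile brightness under 279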;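 on vesicle binding response: mean PE anti-B7-1 fluorescence of CD8+ cells relative to row control; 100% = QL9-loaded vesicles with DMSO vehicle in the same plate row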); settings: 2C mouse CD8+ T cells, at 7 µM, stronger effect = lower value; double positive events: measured here: CD8+/vesicle+ event percentage
[7] = molecular target: Integrin beta-1 (Homo sapiens) + Integrin alpha-4 (Homo sapiens) (UniProt P13612+P05556); assay: inhibition of HUTS-21 binding to VLA-4, pilot screen, VLA-4 allosteric modulator project, U937 cells, HUTS-21 mAb, flow cytometry, validation set (AID 2674); settings: HUTS-21 LIBS mAb binding, at 6.7 µM, stronger effect = higher value, binding induced by LDV ligand;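 further: antibody binding induced by the VLA-4 ligand LDV present at three times its Kd; 0% = LDV ligand with antibody and no compound and 100% = antibody without LDV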
[8] = superoxide lowering in aged yeast cells, pilot screen, validation compound set (AID 2706;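 active means superoxide response below 65% of plate, a cut near 3 SD across the whole screen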;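 further: yeast exposed to compound for one week at 30 degrees C before staining; 100% = mean of all compound wells on the same plate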); settings: S. cerevisiae aging, superoxide DHE fluorescence; at 10 µM, stronger effect = lower value
[9] = molecular target: Beta-adrenergic receptor kinase 1 (Homo sapiens) (UniProt P25098); assay: GRK2 binders displacing RNA aptamer, biochemical, validation, human GRK2, bead flow cytometry (AID 488806;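 active means aptamer binding inhibition above 30%, about 3 SD of noise from non-fluorescent compounds; inactive means inhibition at or below 30%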); settings: bead-bound GRK2, FAM-aptamer displacement, at 10 µM, stronger effect = higher value
[10] = molecular target: AP-2 complex subunit beta (Homo sapiens) (UniProt P63010); assay: inhibitors of arrestin peptide binding to AP2, pilot screen, biochemical, validation set, GST-AP2 beads, flow cytometry (AID 504541;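 active means inhibition above 54%, about 3 SD of non-fluorescent compounds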;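 further: AP2 carries R879A mutation and is captured from E. coli lysate; bead-bound FITC arrestin peptide fluorescence measuring arrestin peptide binding to AP2; 0% = DMSO wells and 100% = excess unlabeled arrestin peptide control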); settings: FITC arrestin peptide, at 10 µM, stronger effect = higher value, AP2 beta2 appendage fragment, R879A mutant
[11] = yeast V-ATPase proton transport modulators, S. cerevisiae, pHLuorin, HTS validation (AID 504600; in the data active means response above about 15%;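 further: plate controls were DMSO for no effect and reference compound for full effect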); settings: S. cerevisiae pHLuorin cytosolic pH, at 10 µM, stronger effect = higher value
[12] = test system: anti-desmoglein-3 scFv antibody binding to human DSG3; assay: inhibitors of anti-DSG3 scFv binding to DSG3, pilot screen, biochemical, validation compound set, bead-based, flow cytometry (AID 588368;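 active means binding below the plate cutoff, the plate median minus 3 SD, with a reading above zero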;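 further: signal is the median channel fluorescence of bead-bound GFP antibody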); settings: Protein G beads, DSG3-Fc, scFv-GFP binding, at 10 µM, stronger effect = lower value
[13] = inhibitors of fungal efflux pumps CDR1, CDR2, MDR1, pilot screen, validation compound set, multiplex, phenotypic (AID 588506;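 active means efflux inhibition above 0.42, the validation set average plus 4 SD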;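 further: Nile Red retained in cells so higher fluorescence means more efflux inhibition; 0 = negative control wells and 1 = enniatin B 25 µM full block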); settings: S. cerevisiae pump-expressing triplex, Nile Red efflux flow cytometry; at 10 µM; stronger effect = higher value; the pumps come from Candida albicans
[14] = molecular target: ATP-binding cassette sub-family B member 6 (Homo sapiens) (UniProt Q9NP58); assay: ABCB6 transporter inhibitors, pilot screen, K562-ABCB6 cells, flow cytometry, validation set (AID 588550;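 active means inhibition above the screen-wide mean plus 3 SD, about 51%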;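 further: 0% = DMSO wells and 100% = benzethonium chloride 70 µM positive control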); settings: K562-ABCB6 porphyrin accumulation, 1 h, at 10 µM, stronger effect = higher value
[15] = promoters of myeloid differentiation in arrested cells, primary screen, cell-based, GFP/MAC1 double positive, flow cytometry, validation set (AID 588685;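 active means differentiation response of at least 50%, scaled between solvent and reference control, from cells with both markers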;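 further: compound exposure lasts four days before antibody staining and flow analysis; 0% = DMSO wells and 100% = 5 µM fulvestrant positive control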); settings: ER-HoxA9 marrow cells, stronger effect = higher value, normalized: vehicle 0, fulvestrant 100

ATP-binding cassette sub-family B member 6 (Homo sapiens), sequence (Q9NP58 whole entry, looked up): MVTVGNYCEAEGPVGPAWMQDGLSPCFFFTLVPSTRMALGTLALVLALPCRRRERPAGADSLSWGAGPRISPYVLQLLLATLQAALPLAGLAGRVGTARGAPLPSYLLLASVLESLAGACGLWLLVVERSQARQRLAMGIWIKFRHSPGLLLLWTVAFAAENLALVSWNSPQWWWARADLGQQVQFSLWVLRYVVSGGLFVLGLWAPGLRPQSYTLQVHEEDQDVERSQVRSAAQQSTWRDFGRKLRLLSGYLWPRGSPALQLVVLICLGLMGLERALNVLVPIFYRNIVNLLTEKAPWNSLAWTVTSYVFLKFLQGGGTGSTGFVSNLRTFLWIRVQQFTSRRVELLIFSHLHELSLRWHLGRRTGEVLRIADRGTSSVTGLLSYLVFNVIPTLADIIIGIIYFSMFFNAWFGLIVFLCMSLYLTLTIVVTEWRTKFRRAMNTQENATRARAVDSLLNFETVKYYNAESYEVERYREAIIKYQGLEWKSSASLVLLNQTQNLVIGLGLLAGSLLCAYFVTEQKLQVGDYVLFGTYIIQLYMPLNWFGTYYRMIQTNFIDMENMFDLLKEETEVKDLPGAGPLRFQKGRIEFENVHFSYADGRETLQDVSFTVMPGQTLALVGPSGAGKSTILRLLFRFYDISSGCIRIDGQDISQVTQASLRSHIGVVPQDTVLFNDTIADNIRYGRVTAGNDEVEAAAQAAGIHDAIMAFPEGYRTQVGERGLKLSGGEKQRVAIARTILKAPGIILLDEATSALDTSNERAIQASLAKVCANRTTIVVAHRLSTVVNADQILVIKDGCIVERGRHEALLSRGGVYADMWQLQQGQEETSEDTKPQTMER
AP-2 complex subunit beta (Homo sapiens), sequence (P63010 whole entry, looked up, the tested form may be a part, one chain of several): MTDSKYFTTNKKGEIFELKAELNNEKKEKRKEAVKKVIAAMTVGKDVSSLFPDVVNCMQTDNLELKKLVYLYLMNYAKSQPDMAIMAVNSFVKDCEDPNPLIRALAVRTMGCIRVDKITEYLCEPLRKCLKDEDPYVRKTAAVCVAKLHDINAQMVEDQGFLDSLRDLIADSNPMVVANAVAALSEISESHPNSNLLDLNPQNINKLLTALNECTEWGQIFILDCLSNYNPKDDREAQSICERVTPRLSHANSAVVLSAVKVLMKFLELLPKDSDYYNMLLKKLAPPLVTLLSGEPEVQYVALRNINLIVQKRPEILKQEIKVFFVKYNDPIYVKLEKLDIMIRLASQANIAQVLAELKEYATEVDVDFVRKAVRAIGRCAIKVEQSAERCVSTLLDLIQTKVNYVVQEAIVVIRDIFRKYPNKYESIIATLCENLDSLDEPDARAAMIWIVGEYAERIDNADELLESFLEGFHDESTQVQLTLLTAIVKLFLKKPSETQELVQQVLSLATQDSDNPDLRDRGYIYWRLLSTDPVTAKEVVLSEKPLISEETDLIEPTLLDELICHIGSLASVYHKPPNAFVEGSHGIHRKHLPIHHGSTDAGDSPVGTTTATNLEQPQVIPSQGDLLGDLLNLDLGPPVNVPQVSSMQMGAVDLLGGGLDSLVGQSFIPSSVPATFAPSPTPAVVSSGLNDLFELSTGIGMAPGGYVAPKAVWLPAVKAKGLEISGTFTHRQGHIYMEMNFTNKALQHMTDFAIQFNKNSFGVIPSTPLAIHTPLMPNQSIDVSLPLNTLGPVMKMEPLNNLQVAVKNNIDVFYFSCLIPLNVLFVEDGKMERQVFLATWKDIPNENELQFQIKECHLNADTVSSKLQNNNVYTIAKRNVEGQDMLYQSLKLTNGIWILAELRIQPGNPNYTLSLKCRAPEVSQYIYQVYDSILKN
Integrin beta-1 (Homo sapiens) + Integrin alpha-4 (Homo sapiens), sequence (P05556 whole entry, looked up): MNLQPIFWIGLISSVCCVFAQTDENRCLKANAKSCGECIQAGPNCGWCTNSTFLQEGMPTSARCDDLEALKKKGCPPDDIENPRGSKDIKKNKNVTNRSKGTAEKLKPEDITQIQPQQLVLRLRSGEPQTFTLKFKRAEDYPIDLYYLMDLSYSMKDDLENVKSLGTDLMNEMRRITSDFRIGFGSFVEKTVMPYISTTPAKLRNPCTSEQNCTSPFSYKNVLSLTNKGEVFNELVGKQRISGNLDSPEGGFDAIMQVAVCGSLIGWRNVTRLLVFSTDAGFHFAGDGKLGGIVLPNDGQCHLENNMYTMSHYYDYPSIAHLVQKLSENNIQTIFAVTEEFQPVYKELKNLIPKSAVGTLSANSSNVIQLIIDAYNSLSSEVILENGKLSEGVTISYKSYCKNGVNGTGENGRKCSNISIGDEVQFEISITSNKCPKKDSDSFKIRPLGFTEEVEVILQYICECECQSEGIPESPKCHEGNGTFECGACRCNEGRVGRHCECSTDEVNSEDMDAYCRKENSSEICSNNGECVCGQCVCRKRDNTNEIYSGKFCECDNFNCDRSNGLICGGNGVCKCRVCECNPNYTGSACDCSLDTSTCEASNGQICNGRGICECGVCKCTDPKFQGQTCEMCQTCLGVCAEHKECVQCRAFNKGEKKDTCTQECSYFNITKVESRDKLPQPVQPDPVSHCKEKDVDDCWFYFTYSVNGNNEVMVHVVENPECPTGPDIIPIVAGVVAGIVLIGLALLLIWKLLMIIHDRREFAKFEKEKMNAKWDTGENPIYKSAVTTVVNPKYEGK
Integrin beta-1 (Homo sapiens) + Integrin alpha-4 (Homo sapiens), sequence (P13612 whole entry, looked up): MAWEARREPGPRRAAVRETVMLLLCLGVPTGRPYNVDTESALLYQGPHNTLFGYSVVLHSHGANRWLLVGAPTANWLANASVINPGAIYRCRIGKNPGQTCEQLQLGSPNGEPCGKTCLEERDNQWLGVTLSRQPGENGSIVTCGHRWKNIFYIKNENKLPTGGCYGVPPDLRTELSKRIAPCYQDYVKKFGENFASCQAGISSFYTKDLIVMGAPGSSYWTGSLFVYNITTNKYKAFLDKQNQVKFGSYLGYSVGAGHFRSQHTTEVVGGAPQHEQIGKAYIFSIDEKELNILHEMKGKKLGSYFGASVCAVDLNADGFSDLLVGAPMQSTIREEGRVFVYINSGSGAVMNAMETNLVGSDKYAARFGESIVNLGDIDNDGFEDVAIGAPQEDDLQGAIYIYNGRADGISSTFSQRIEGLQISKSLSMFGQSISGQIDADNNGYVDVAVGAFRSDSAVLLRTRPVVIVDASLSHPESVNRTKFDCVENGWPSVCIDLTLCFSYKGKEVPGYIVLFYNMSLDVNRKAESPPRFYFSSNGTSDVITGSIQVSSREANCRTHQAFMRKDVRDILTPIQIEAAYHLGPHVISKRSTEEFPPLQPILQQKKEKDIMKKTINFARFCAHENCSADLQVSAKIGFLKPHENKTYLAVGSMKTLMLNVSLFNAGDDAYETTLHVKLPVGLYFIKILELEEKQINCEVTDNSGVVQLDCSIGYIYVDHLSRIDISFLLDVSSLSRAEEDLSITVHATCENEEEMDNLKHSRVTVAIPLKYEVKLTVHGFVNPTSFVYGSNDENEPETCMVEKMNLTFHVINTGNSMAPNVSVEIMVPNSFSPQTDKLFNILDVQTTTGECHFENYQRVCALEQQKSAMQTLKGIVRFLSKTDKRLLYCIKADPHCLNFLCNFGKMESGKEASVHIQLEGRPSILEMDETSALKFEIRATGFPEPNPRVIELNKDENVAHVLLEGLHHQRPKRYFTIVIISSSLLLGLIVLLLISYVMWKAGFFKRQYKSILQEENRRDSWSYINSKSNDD
Beta-adrenergic receptor kinase 1 (Homo sapiens), sequence (P25098 whole entry, looked up): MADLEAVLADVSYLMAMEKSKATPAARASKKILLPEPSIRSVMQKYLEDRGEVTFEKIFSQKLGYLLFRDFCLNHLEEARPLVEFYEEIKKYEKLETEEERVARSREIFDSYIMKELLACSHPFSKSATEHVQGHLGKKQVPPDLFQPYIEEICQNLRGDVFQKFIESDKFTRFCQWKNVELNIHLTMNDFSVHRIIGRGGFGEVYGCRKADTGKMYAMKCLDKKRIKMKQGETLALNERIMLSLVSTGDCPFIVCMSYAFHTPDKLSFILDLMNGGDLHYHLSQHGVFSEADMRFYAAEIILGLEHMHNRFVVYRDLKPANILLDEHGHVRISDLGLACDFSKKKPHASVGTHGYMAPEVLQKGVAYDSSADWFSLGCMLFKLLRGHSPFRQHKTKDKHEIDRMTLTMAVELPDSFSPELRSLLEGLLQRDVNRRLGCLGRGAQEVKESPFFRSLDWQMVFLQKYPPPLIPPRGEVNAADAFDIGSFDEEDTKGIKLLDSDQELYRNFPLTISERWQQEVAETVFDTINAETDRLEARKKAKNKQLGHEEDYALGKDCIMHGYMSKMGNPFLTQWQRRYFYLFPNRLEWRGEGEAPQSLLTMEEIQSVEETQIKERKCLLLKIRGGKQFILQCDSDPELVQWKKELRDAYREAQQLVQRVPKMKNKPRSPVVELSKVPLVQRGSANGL

O=C(c1ccc(O)cc1)c1ccc(O)cc1O
active: differentiation response [15] 49.9%
59.2%: double positive events [6]
inactive: percent of DMSO control GFP [1] 101% | GFP response vs DMSO [2] 108% | percent response of DMSO control [3] 104% | GFP response vs DMSO [4] 101% | GFP response, % of DMSO [5] 99.1% | vesicle binding response [6] 122% | inhibition [7] 4.42% | superoxide response (% of plate) [8] 95.7% | aptamer binding inhibition [9] 3% | inhibition [10] 45.5% | response [11] -7.71% | binding (% of control) [12] 96.9% | efflux inhibition (fraction of control) [13] 0.06 | inhibition [14] 6%

COc1cccc(CN2CCN(C(=O)c3ccc(-c4ccccc4)cc3)CC2)c1
inactive: percent of DMSO control GFP [1] 99.1% | GFP response vs DMSO [2] 103% | percent response of DMSO control [3] 103% | GFP response vs DMSO [4] 113% | GFP response, % of DMSO [5] 98.8% | vesicle binding response [6] 189% | inhibition [7] -6.77% | superoxide response (% of plate) [8] 87.9% | aptamer binding inhibition [9] 2% | inhibition [10] -7.96% | response [11] 5.01% | binding (% of control) [12] 99.5% | efflux inhibition (fraction of control) [13] 0.22 | inhibition [14] 7% | differentiation response [15] 4.64%
52.5%: double positive events [6]

Cc1ncc([N+](=O)[O-])n1CCO
inactive: percent of DMSO control GFP [1] 99.6% | GFP response vs DMSO [2] 93.8% | percent response of DMSO control [3] 105% | GFP response vs DMSO [4] 97.4% | GFP response, % of DMSO [5] 94.6% | vesicle binding response [6] 172% | inhibition [7] 10% | superoxide response (% of plate) [8] 98.8% | aptamer binding inhibition [9] 1% | inhibition [10] -1.26% | response [11] 3.07% | binding (% of control) [12] 93.1% | efflux inhibition (fraction of control) [13] 0.18 | inhibition [14] 5% | differentiation response [15] -9.89%
59.8%: double positive events [6]

COCCOC(=O)c1c(C)oc2ccc(OCc3cc(C(=O)OC)oc3C)cc12
52.6%: double positive events [6]
inactive: percent of DMSO control GFP [1] 97.6% | GFP response vs DMSO [2] 102% | percent response of DMSO control [3] 93.9% | GFP response vs DMSO [4] 101% | GFP response, % of DMSO [5] 98.1% | vesicle binding response [6] 202% | inhibition [7] 10.9% | superoxide response (% of plate) [8] 93.4% | aptamer binding inhibition [9] 0% | inhibition [10] -4.42% | binding (% of control) [12] 98.7% | efflux inhibition (fraction of control) [13] 0.06 | inhibition [14] 4% | differentiation response [15] -11.5%
active: response [11] 26.8%

O=C(O)CCCCCCCC(=O)O
58.5%: double positive events [6]
inactive: percent of DMSO control GFP [1] 100% | GFP response vs DMSO [2] 99.9% | percent response of DMSO control [3] 90% | GFP response vs DMSO [4] 117% | GFP response, % of DMSO [5] 97.5% | vesicle binding response [6] 171% | inhibition [7] -6.77% | superoxide response (% of plate) [8] 101% | aptamer binding inhibition [9] 4% | inhibition [10] 12.5% | response [11] 0.2% | binding (% of control) [12] 99% | efflux inhibition (fraction of control) [13] 0.14 | inhibition [14] -18% | differentiation response [15] 24%

Cc1ccc2c(c1)c1c3n2CCCNC3CCC1 (stereo not given)
63.9%: double positive events [6]
inactive: percent of DMSO control GFP [1] 103% | GFP response vs DMSO [2] 106% | percent response of DMSO control [3] 107% | GFP response vs DMSO [4] 95.4% | GFP response, % of DMSO [5] 94% | vesicle binding response [6] 229% | inhibition [7] 10% | superoxide response (% of plate) [8] 85.7% | aptamer binding inhibition [9] -4% | inhibition [10] -3% | response [11] 3.62% | binding (% of control) [12] 111% | efflux inhibition (fraction of control) [13] -0.05 | inhibition [14] 9% | differentiation response [15] -3.43%

NCCOc1ccccc1OCCN
inactive: percent of DMSO control GFP [1] 102% | GFP response vs DMSO [2] 93.8% | percent response of DMSO control [3] 102% | GFP response vs DMSO [4] 90.3% | GFP response, % of DMSO [5] 99.9% | vesicle binding response [6] 208% | inhibition [7] -6.77% | superoxide response (% of plate) [8] 91.8% | aptamer binding inhibition [9] -6% | inhibition [10] -11.9% | response [11] -1.26% | binding (% of control) [12] 109% | efflux inhibition (fraction of control) [13] -0.2 | inhibition [14] 11% | differentiation response [15] -26%
59.5%: double positive events [6]

COc1ccc2nc(Nc3nc(CSc4ccc(C)cc4)cc(=O)[nH]3)nc(C)c2c1
inactive: percent of DMSO control GFP [1] 99% | GFP response vs DMSO [2] 103% | percent response of DMSO control [3] 98.8% | GFP response vs DMSO [4] 90.3% | GFP response, % of DMSO [5] 104% | vesicle binding response [6] 217% | inhibition [7] 8.15% | superoxide response (% of plate) [8] 104% | aptamer binding inhibition [9] 0% | inhibition [10] 8.24% | response [11] -0.97% | binding (% of control) [12] 103% | efflux inhibition (fraction of control) [13] -0.43 | inhibition [14] 6% | differentiation response [15] -24.4%
63.5%: double positive events [6]

COc1ccc(C2NC(=O)c3ccccc3N2)cc1OC (stereo not given)
inactive: percent of DMSO control GFP [1] 98.8% | GFP response vs DMSO [2] 99.9% | percent response of DMSO control [3] 96.9% | GFP response vs DMSO [4] 94.3% | GFP response, % of DMSO [5] 92.2% | vesicle binding response [6] 117% | inhibition [7] 10.9% | superoxide response (% of plate) [8] 108% | aptamer binding inhibition [9] 5% | inhibition [10] 3.03% | response [11] 1.73% | binding (% of control) [12] 95.1% | efflux inhibition (fraction of control) [13] 0.06 | inhibition [14] 11% | differentiation response [15] -3.43%
64.4%: double positive events [6]

Cc1nc2sccn2c(=O)c1CCN1CCC(=C(c2ccc(F)cc2)c2ccc(F)cc2)CC1
inactive: percent of DMSO control GFP [1] 101% | GFP response vs DMSO [2] 98.6% | percent response of DMSO control [3] 105% | GFP response vs DMSO [4] 121% | GFP response, % of DMSO [5] 121% | vesicle binding response [6] 217% | inhibition [7] 2.29% | superoxide response (% of plate) [8] 86.3% | aptamer binding inhibition [9] -2% | inhibition [10] -0.42% | response [11] -6.88% | binding (% of control) [12] 109% | efflux inhibition (fraction of control) [13] 0.08 | inhibition [14] 2% | differentiation response [15] -4%
61.2%: double positive events [6]
